From PubChem BioAssay
TAG inh = reduces triacylglycerol accumulation in H9c2 cells; Nile Red lipid (TAG) fluorescence; cells loaded with 200 µM oleic acid; inhibition, % at 12.5 µM; 230,000 compounds, 0.66% hits;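 active = pattern-corrected inhibition of lipid staining of at least 50% with the nuclear-stain viability signal not falling by more than 50%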
H9c2 protect = protects H9c2 cardiomyocytes from peroxide injury; H2O2 injury protection, ATPLite, 2 h; protection from H2O2 cell death, % at 20 µM; 360,000 compounds, 0.63% hits; AID 588492;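 active = compounds giving at least 50% protection of heart cells from peroxide-induced death in the single-dose screen, raw or plate-pattern-corrected value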
CRFR2-BP antag = blocks CRF-induced signaling of the CRF-BP/CRF-R2 complex | HEK293 CRF-R2/CRF-BP, CRF-induced calcium fluorescence | 350,000 compounds, 0.59% hits | inhibition, % at 11.8 µM;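 active = inhibition of the ligand-induced calcium signal above about 50% at the single tested concentration, limit read from the data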
iPSC survival up = enhancers of human iPSC single-cell survival; 360,000 compounds, 0.044% hits; AID 602274; survival enhancement, % at 20 µM; hiPSC single-cell survival, ATPlite luminescence; 100% = ROCK inhibitor wells, 0% = DMSO; in the data active = survival enhancement above about 18%;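 also: cells exposed to compounds for 16 hours before the ATP read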
SKN-1 block = blocks SKN-1 activity in C. elegans. inhibition, % at 21.8 µM. C. elegans VP596 Pgst-4::GFP/RFP ratio, acrylamide-induced, 24 h. 360,000 compounds, 0.49% hits. AID 624304;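 active = interference check ratio from 0.5 to 1.5 plus GFP to RFP signal ratio inhibition reaching or exceeding a fixed threshold, cut at about 30% in these data, passing the limit was not always enough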
CRFR2-BP ag = agonists of human CRF-binding protein/CRF-R2 receptor complex | HEK293 CRF-R2/CRF-BP, calcium dye fluorescence (FLIPR); percent of saturating CRF peptide response | activation, % at 13.2 µM | 350,000 compounds, 0.46% hits | AID 588473;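 active = activation of at least 50%, plus an integration ratio under a set limit after plate pattern correction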
Hits are given with their value; ! = repeats disagree. Hits are enriched below; roughly 2.5% of the tested compounds scored in any of these assays.

Results for COc1ccc(/C=C/C(=O)NCC(=O)N/N=C/c2cc(Br)ccc2OCc2ccccc2)cc1 ?
TAG inh: inactive; H9c2 protect: inactive; CRFR2-BP antag: inactive; iPSC survival up: inactive; SKN-1 block: inactive; CRFR2-BP ag: inactive

What do the screens show for `CCN(CC)c1ccc(/C=c2\sc3nc4ccccc4n3c2=O)c(O)c1`?
TAG inh: inactive; H9c2 protect: inactive; CRFR2-BP antag: inactive; iPSC survival up: inactive; SKN-1 block: 45.3; CRFR2-BP ag: 164.6

How did CCCCNC(=O)OCC(CC)NC(=O)OC(C)C (stereo not drawn) do in these assays?
TAG inh: inactive; H9c2 protect: inactive; CRFR2-BP antag: inactive; iPSC survival up: inactive; SKN-1 block: inactive; CRFR2-BP ag: inactive

What do the screens show for `Cc1ccc([N+](=O)[O-])cc1N=Nc1c(C)[nH]n(C(N)=S)c1=O`?
H9c2 protect: inactive; CRFR2-BP antag: inactive; iPSC survival up: inactive; SKN-1 block: inactive; CRFR2-BP ag: inactive

How did CCOCCCN(CC(=O)NC1CCCC1)C(=O)C(=O)Nc1ccc2c(c1)OCCO2 do in these assays?
H9c2 protect: inactive; CRFR2-BP antag: 97; iPSC survival up: inactive; SKN-1 block: inactive; CRFR2-BP ag: inactive

Results for Clc1ccc(C2Nc3cccc4cccc(c34)N2)c(Cl)c1 ?
TAG inh: inactive; H9c2 protect: inactive; CRFR2-BP antag: inactive; iPSC survival up: inactive; SKN-1 block: inactive; CRFR2-BP ag: inactive

How did COc1ccc(C2CC(c3cccs3)n3nc(N)nc3N2)cc1 (stereo not drawn) do in these assays?
TAG inh: inactive; H9c2 protect: 62; CRFR2-BP antag: inactive; iPSC survival up: inactive; SKN-1 block: inactive; CRFR2-BP ag: inactive

How did Cc1cccc(S(=O)(=O)NC(=O)C2(C)CCN2C(=O)c2cccc(F)c2)c1 (stereo not drawn) do in these assays?
TAG inh: inactive; H9c2 protect: inactive; iPSC survival up: inactive; SKN-1 block: inactive

How did O=C(N1CCOCC1)C12OC3CC(CC(C3)O1)O2 do in these assays?
H9c2 protect: inactive; iPSC survival up: inactive; SKN-1 block: inactive

What do the screens show for `CSc1ccccc1C(=O)NCCOc1cccc(C)c1`?
TAG inh: inactive; H9c2 protect: inactive; CRFR2-BP antag: inactive; iPSC survival up: inactive; SKN-1 block: 40.0; CRFR2-BP ag: inactive

Results for COc1cc(NC(=O)[C@@H]2O[C@H](CO)[C@@H](O)[C@H]2O)cc(OC)c1OC ?
TAG inh: inactive; H9c2 protect: inactive; iPSC survival up: inactive; SKN-1 block: inactive

Results for CCCCNC(=O)COC(=O)c1cc(S(=O)(=O)N2CCCCCC2)ccc1OC ?
TAG inh: inactive; H9c2 protect: inactive; CRFR2-BP antag: inactive; iPSC survival up: inactive; SKN-1 block: 40; CRFR2-BP ag: inactive

How did Cc1ccccc1-c1nc(-c2cccnc2)no1 do in these assays?
TAG inh: inactive; H9c2 protect: inactive; CRFR2-BP antag: inactive; iPSC survival up: inactive; SKN-1 block: inactive; CRFR2-BP ag: inactive

How did Nc1cc(=O)[nH]c(SCC(=O)Nc2ccc(S(=O)(=O)N3CCOCC3)cc2)n1 do in these assays?
H9c2 protect: inactive; CRFR2-BP antag: inactive; iPSC survival up: inactive; SKN-1 block: 34.6; CRFR2-BP ag: inactive

Results for O=c1[nH]c2cccnc2c2ccsc12 ?
TAG inh: inactive; H9c2 protect: 58; CRFR2-BP antag: inactive; iPSC survival up: inactive; SKN-1 block: inactive; CRFR2-BP ag: inactive

How did COc1ccc(Cc2c(-c3ccc(C)cc3)nc3cc(C)c(Br)c(C)n23)c(C)c1 do in these assays?
H9c2 protect: inactive; iPSC survival up: inactive; SKN-1 block: inactive

What do the screens show for `CC(CCCCCCCCC(=O)O)N(CCO)C(=O)OC(C)(C)C` (stereo not drawn)?
TAG inh: inactive; H9c2 protect: inactive; CRFR2-BP antag: inactive; iPSC survival up: inactive; SKN-1 block: inactive; CRFR2-BP ag: inactive

What do the screens show for `CCOC(=O)N1CCN(c2ncnc3c2cnn3-c2ccc(OC)cc2)CC1`?
TAG inh: inactive; H9c2 protect: inactive; CRFR2-BP antag: inactive; iPSC survival up: inactive; SKN-1 block: 47.9; CRFR2-BP ag: inactive

What do the screens show for `COc1ccc(CN2CCCC(C(=O)N(C)Cc3ccccc3)C2)cc1OC` (stereo not drawn)?
TAG inh: inactive; H9c2 protect: inactive; CRFR2-BP antag: inactive; iPSC survival up: inactive; SKN-1 block: inactive; CRFR2-BP ag: inactive
